# Experimental data reported in PubChem BioAssay AID504810 (National Center for Advancing Translational Sciences (NCATS), 2011).
# Among all 330,000 compounds or so, about 670 (0.2%) were called active. The full list was thinned out, with actives kept by preference. A number with no mark means an inactive call.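 How the source made its calls: active means activity change below a set negative limit, meaning inhibition stronger than a set level (cut at about -70% in these data); inconclusive means activity change between two set negative limits; inactive means the rest.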
# Target: Thyrotropin receptor (Homo sapiens) (UniProt P16473)
# Sequence (P16473 whole entry, looked up): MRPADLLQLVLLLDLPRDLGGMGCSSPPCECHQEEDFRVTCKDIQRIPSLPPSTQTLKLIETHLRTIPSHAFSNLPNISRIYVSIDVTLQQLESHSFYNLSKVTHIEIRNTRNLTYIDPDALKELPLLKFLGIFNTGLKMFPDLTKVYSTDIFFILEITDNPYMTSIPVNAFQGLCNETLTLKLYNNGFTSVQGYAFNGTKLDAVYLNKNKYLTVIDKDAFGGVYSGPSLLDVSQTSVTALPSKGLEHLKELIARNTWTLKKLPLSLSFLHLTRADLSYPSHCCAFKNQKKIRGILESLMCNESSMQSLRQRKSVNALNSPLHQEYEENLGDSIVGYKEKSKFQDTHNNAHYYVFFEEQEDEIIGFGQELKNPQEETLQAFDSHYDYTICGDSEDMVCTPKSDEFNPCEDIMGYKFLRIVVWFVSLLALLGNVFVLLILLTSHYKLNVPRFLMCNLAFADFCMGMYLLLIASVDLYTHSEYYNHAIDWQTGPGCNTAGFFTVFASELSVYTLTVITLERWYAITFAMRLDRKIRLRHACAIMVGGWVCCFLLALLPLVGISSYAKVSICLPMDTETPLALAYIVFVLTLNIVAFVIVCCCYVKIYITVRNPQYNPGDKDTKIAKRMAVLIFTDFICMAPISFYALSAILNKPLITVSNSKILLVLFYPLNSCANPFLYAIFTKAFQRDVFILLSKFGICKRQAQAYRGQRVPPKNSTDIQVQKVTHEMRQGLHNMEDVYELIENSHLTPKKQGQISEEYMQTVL
# Assay: Antagonists of the Thyroid Stimulating Hormone Receptor: HTS campaign
# Settings: TSHR-expressing cells, TSH-stimulated cAMP HTRF, 2 h; at 11.5 µM; active compounds read low
# How it was run: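 Inhibition of cAMP made by TSHR-expressing cells under TSH stimulation (4nM final, EC80; 2 h, 37 deg C) is quantified with a one-step lysis HTRF kit, anti-cAMP cryptate versus cAMP-d2.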
# On the % scale 0 is the no-effect control and ±100 the full control effect.
row,Structure (SMILES),"activity change, negative = inhibition"
1,COc1ccc(-n2cnnc2SCC(=O)Nc2cccc([N+](=O)[O-])c2)cc1,-5.22%
2,COc1cc(OC)c(S(=O)(=O)Nc2ccccc2C(=O)O)cc1S(=O)(=O)Nc1ccccc1C(=O)O,-2.52%
3,CC12CCC(C(=O)N(NC(=O)c3ccccc3O)C1=O)C2(C)C (stereo unspecified),68.7%
4,N#Cc1c(Cl)nc(-c2cccnc2)nc1-c1ccccc1,3.65%
5,O=C(NNC(=O)c1cc(-c2ccccc2Cl)nc2ccccc12)c1csc(N2CCOCC2)n1,0.138%
6,Cc1cccc(C(=O)NNC(=O)CSc2nnc(C(C)C)n2C)c1,2.38%
7,Cc1c(NC(=O)Nc2ccccc2Cl)sc(=S)n1C,46.2%
8,Cc1ccc(S(=O)(=O)NCCCn2ccnc2)cc1C(=O)NC(C)C,-0.615%
9,CSc1ccccc1N1CCN(CCCCCC(=O)NC2CCCc3ccccc32)CC1 (stereo unspecified),-13.5%
10,O=C(CN(C(=O)CCC(=O)Nc1nccs1)c1ccc(F)cc1)NCc1ccc2c(c1)OCO2,21.9%
11,COc1ccc(NC(=O)CN2C(=O)COc3ccc(S(=O)(=O)N4CCOCC4)cc32)cc1,-2.02%
12,CN(C)c1ccc(CNC(=O)CN2C(=O)COc3ccc(S(=O)(=O)N4CCCC4)cc32)cc1,-5.17%
13,NC(=O)c1ccc(Nc2ccc3nonc3c2[N+](=O)[O-])cc1,27.6%
14,O=C(Nn1c(SCc2ccc([N+](=O)[O-])cc2)nc2ccccc2c1=O)c1ccc(F)cc1,-74.2% (active)
15,O=C(CNC(=O)c1cc(=O)[nH]c2ccccc12)Nc1ccc(F)c(F)c1,1.67%
16,Cc1ccc(C(=O)Nc2ncccc2C)cc1S(=O)(=O)N1CCOCC1,-1.78%
17,Cc1ccc(Nc2nc(N)nc(CN3CCN(Cc4ccccc4)CC3)n2)cc1Cl,5.19%
18,CCOC(=O)C1(Cc2ccccc2C)CCCN(C(=O)c2ccc(COC)o2)C1 (stereo unspecified),26.3%
19,Cc1ccnc(NS(=O)(=O)c2ccc(NC(=O)c3oc4ccccc4c3C)cc2)n1,-4.53%
20,Cn1c2cc(B(O)O)sc2c2cnn(Cc3ccccc3F)c(=O)c21,-27.6%
21,COCCCn1c(Cc2csc(Nc3cccc(Cl)c3)n2)nnc1SCC(=O)OC1CCCCC1,-4.53%
22,Cc1cccc(C)c1NC(=O)CSc1nc2c([nH]1)c(=O)n(C)c(=O)n2C,-2.1%
23,COc1cc(/C=C(/NC(=O)c2ccc(Cl)cc2Cl)C(=O)O)cc(OC)c1OC,-0.961%

row,Structure (SMILES),"activity change, negative = inhibition"
1,COc1ccc(N(CC(=O)NCc2ccc(F)cc2)C(=O)CCC(=O)Nc2nccs2)cc1,-77.8% (active)
2,Cc1cc(CNC(=O)c2cccc([N+](=O)[O-])c2)c2ccccc2n1,-9.8%
3,Cn1nccc1C(=O)NC1CCCc2c1cnn2-c1ccc(F)cc1F (stereo unspecified),-37.7%
4,O=C(CCSCCc1ccccn1)Nc1nccs1,-1.45%
5,NC1CCN(O)C1=O (stereo unspecified),5.61%
6,O=C(CO/N=C/c1ccc(OC(F)F)cc1)NCc1ccc(F)cc1,-73.2% (active)
7,O=C(Cc1c(F)cccc1Cl)Nc1ncc([N+](=O)[O-])s1,-13.2%
8,CCc1nn(CC(=O)N2CCN(c3cc(C)ccc3C)CC2)c(=O)c2cc3occc3n12,12.8%
9,CC(=O)c1nn(-c2cccc(Br)c2)cc1C(=O)c1cccc2ccccc12,7.96%
10,CC(=O)/C(C)=N/O,17.4%
11,CCOC(CNC(=O)C(=O)NCC(c1ccco1)N1CCN(c2ccc(OC)cc2)CC1)OCC (stereo unspecified),0.959%
12,COc1cccc(CNS(=O)(=O)c2ccc3c(c2)CC(C)N3C(C)=O)c1 (stereo unspecified),-6.62%
13,CNC(=O)C1CCN(S(=O)(=O)c2c(C)noc2/C=C/c2cccc(C)c2)CC1,9.08%
14,Cc1ccc(S(=O)(=O)n2cnc3ccccc32)c(C)c1,2.16%
15,CCN(CC)C(=O)CSC1c2ccccc2C(=O)N1c1ccccc1 (stereo unspecified),4.85%
16,CC(C)C[C@H](NC(=O)[C@H](O)[C@H](N)Cc1ccccc1)C(=O)O,-6.27%
17,COc1cccc(CNC(=O)c2nnn(CC(=O)Nc3cc(C)ccc3C)c2N)c1,4.35%
18,O=C(CCNC(=O)Cn1ccc2ccccc2c1=O)NCCC1=CCCCC1,9.22%
19,CN(C(=O)C1CCN(c2ncnc3c2nc2n3CCCCC2)CC1)C1CCCCC1,1.35%
20,CCNC(=O)N1CCN(S(=O)(=O)c2ccc3c(c2)OCCCO3)CC1,13%
21,CCOc1ccc(N(CC(=O)NCCc2ccc(F)cc2)S(=O)(=O)c2ccccc2)cc1,-7.25%
22,COc1ccc(C(=O)NCC2CCCN2S(=O)(=O)c2cccs2)cc1OC (stereo unspecified),4.47%
23,O=C(CCN1C(=O)C2C3CCC(C3)C2C1=O)Nc1ccc(Cl)cc1Cl (stereo unspecified),1.9%

row,Structure (SMILES),"activity change, negative = inhibition"
1,COc1ccc(N2C(=O)NC(NS(=O)(=O)c3ccc(Cl)cc3)(C(F)(F)F)C2=O)cc1 (stereo unspecified),-105% (active)
2,CC(C)Cn1c(=O)c2ccccc2n2c(CCC(=O)NCc3ccccn3)nnc12,3.77%
3,NC(=O)COC(=O)c1cc(S(=O)(=O)N2CCN(c3ccccc3)CC2)ccc1Cl,-4.47%
4,O=C(CSc1ncn[nH]1)Nc1nc(-c2cccc([N+](=O)[O-])c2)cs1,7.62%
5,CSc1ccc(CNC(=O)c2ccc(NC(=O)C3=CSCCO3)cc2)cc1,17.8%
6,Cn1nccc1C(=O)NC1CCCc2c1cnn2-c1ccccc1F (stereo unspecified),-36.6%
7,COc1ccc(S(=O)(=O)n2cnc3ccccc32)c(C)c1,-81.3% (active)
8,Cc1cc(C)n2nc(C(=O)N(C)C(c3ccccc3)c3ccccc3)nc2n1,0.111%
9,CCCN(c1ccc(C(C)C)cc1)S(=O)(=O)c1c(C)[nH]c(=O)[nH]c1=O,-12.7%
10,O=c1ccc(-c2ccc(S(=O)(=O)Nc3ccccc3)o2)n[nH]1,14.7%
11,NS(=O)(=O)c1cc(C(=O)NCCOc2ccccc2)c(Cl)cc1Cl,8.26%
12,Nc1ncnc2c1c(I)cn2[C@@H]1C[C@H](N)[C@@H](O)[C@H]1O,-18%
13,CC1(C)NC(=O)N(CC(=O)N2CCN(S(=O)(=O)c3ccccc3F)CC2)C1=O,1.38%
14,OCC(O)CN(c1ccccc1)c1ccccc1 (stereo unspecified),3.75%
15,O=C1C=C(c2cccc(Cl)c2O)C[C@@H](c2ccc(F)cc2)C1,-23%
16,O=C(O)CCn1cc(/C=C/C(=O)c2ccc(Cl)cc2)c(-c2cccc(Br)c2)n1,-11.6%
17,O=[N+]([O-])c1cc(Br)c(O)c(/C=N/Nc2nc3ccccc3s2)c1,-87.3% (active)
18,CC1(C)O[C@@H]2[C@H](O1)[C@@H](CO)O[C@H]2n1c(N2CCCCC2)nc2c(N)ncnc21,-5.04%
19,C[C@H](NC(=O)c1nc[nH]c1C(=O)NCC(=O)OC(C)(C)C)C(=O)OCc1ccccc1,-7.53%
20,C1CC1Cc1noc(CN2CCN(CC3CC3)CC2)n1,3.76%
21,CCc1ccccc1NC(=O)CN(C)C(=O)COc1ccc(C)nc1[N+](=O)[O-],4.86%
22,COc1ccc(CCNC(=O)C2CC3Cn4c(nc5cc(C)c(C)cc54)C3N2C)cc1 (stereo unspecified),-1.1%
23,CCOC(=O)c1ccccc1NS(=O)(=O)c1c(C)nc2sccn2c1=O,3.11%

row,Structure (SMILES),"activity change, negative = inhibition"
1,O=[N+]([O-])c1c(NCCO)cc(Sc2nc3ccccc3s2)c2nonc12,-94.3% (active)
2,CCCCC(C(=O)NC(C)(C)C)N(Cc1ccccc1)C(=O)c1snc(C(N)=O)c1N (stereo unspecified),-2.07%
3,COc1ccc(S(=O)(=O)N2CCN(C)CC2)c(C)c1,-0.476%
4,CCOCCCNC(=O)C(NC(=O)c1ccc(=O)[nH]c1)c1ccc(C)cc1 (stereo unspecified),-1.24%
5,CC(=O)Nc1ccc(NC(=O)CN2C(=O)COc3ccc(S(=O)(=O)N4CCCCC4)cc32)cc1,0.648%
6,O=C(CN1C(=O)NC2(CCCCCC2)C1=O)Nc1ccc([N+](=O)[O-])cc1,0.839%
7,CC(=O)N=c1ncn(CC(COC(C)=O)OC(C)=O)c2nc[nH]c12 (stereo unspecified),-10.8%
8,O=c1cc(-c2ccccc2)[nH]c2nc(Cl)ccc12,-13.7%
9,O=C(Nc1ccccc1Cl)/C(Cl)=C(\Cl)S(=O)c1ccccc1 (stereo unspecified),-71.3% (active)
10,O=C(CSc1nc(-c2ccccc2)cs1)Nc1cccc([N+](=O)[O-])c1,-78.8% (active)
11,CCOC(=O)C1(CC2CCCCO2)CCN(Cc2nc(-c3cccs3)oc2C)CC1 (stereo unspecified),-7.01%
12,COc1ccc(S(=O)(=O)NC2(C(F)(F)F)N=C3SCCN3C2=O)cc1 (stereo unspecified),17.4%
13,CCn1nc(C(=O)NNC(=O)C2CSC3(C)CCC(=O)N23)c2ccccc2c1=O (stereo unspecified),6.6%
14,CC(NC(=O)c1cc(=O)[nH]c2ccccc12)c1ccc(F)cc1F (stereo unspecified),-93% (active)
15,O=C(CCCN1C(=O)CCC1=O)Nc1ccc(Cl)c(C(F)(F)F)c1,1.2%
16,Cc1ccc2cc(C)c(N3CCN(c4ccc(F)cc4)CC3)nc2c1,12.4%
17,O=C(COC(=O)COc1cccc(F)c1)NCC1CCCCC1,8.58%
18,O=C(Nc1ccc(-c2cscn2)cc1)C1CCCN(Cc2ccc(CO)o2)C1 (stereo unspecified),14.3%
19,COC(=O)c1ccc(S(=O)(=O)N2CCC(c3nc4ccccc4o3)CC2)cc1,-1%
20,Cc1sc2ncn(CC(=O)NCCCC(=O)N(C)Cc3ccccc3)c(=O)c2c1C,3.25%
21,Cc1ccsc1C(=O)OCC(=O)Nc1cccc(F)c1,-3.82%
22,Cc1ccc(S(=O)(=O)NC2(C(F)(F)F)NC(=O)N(CCc3ccccc3)C2=O)cc1 (stereo unspecified),-3.44%
